Source: PubChem BioAssay
An excerpt weighted towards active compounds, which were near 2.7% of everything screened.
pAkt inh: blocks phosphorylation of Akt | Neuro2A IGF-stimulated pAkt S473 HTRF, 20 min; active compounds read low | activity change, % for hits at 50 µM | hit rate 0.32% among 360,000; in the data active = activity change below about -80%; inconclusive = mostly about -51% to -80%; note: % is set by controls: 0 for no effect and ±100 for the full control effect
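Neuro2A cells in DMEM with 0.5% FBS, overnight at 37 deg C, given compound at single 50 µM final, then IGF (6 nM final) for 20 min at 37 deg C. Lysed; phospho-Akt Ser473 by HTRF after 24 h, 665/615 ratio.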
RXFP1 agonist: agonists of human relaxin receptor RXFP1; Potency, µM (series often up to 57.5 µM), for inactives: top-dose activation, usual class: activators; hit rate 0.3% among 370,000; HEK293T-RXFP1 cAMP TR-FRET, 30 min; response scale: percent of porcine relaxin response, buffer zero; Q9HBX9; active = well fitted activation curve with a large enough effect; inconclusive = small, poorly fitted or top-dose-only effect; note: potency is the fitted concentration of half-maximal effect; % is set by controls: 0 for no effect and ±100 for the full control effect; nearly all actives have a fitted effect of over 60% in size
Target sequence (Q9HBX9 whole entry, looked up): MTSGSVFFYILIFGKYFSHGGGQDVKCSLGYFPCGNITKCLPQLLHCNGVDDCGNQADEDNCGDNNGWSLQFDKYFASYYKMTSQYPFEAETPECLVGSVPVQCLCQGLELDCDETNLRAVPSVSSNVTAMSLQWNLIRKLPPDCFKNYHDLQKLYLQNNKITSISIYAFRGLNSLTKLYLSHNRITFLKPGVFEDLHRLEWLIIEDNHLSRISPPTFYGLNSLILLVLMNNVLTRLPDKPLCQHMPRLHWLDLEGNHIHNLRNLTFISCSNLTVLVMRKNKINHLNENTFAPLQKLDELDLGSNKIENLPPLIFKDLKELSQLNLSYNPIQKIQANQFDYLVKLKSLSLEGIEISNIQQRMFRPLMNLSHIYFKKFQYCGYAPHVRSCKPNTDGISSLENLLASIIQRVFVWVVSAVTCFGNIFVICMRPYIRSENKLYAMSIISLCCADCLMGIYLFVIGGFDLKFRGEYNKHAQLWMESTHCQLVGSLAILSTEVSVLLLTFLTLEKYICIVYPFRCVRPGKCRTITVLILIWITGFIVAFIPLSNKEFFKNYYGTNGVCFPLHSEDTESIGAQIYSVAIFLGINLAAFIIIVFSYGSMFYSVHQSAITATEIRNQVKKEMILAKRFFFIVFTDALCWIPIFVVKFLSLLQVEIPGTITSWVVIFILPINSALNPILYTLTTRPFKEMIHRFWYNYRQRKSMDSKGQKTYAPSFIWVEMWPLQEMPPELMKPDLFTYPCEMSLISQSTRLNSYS
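Agonist response is measured as cAMP accumulation in an RXFP1-transfected HEK293T line under PDE4 inhibition. Values are scaled between buffer-only and 29 nM porcine relaxin, and EC50s come from standard Hill equation fits.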
RXFP1 antagonist: antagonists of human relaxin receptor RXFP1 | hit rate 0.59% among 350,000 | HEK293-RXFP1, relaxin-stimulated cAMP HTRF, 30 min; active compounds read low | activity change, negative = inhibition, % at 57.5 µM;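 active = activity change of -60% or lower, but not beyond a set lower limit; inconclusive = change between -60% and -40%, or beyond the set limit; inactive = change above -40%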; note: % is set by controls: 0 for no effect and ±100 for the full control effect
gsp antagonist: gsp mutant antagonism. hit rate 0.4% among 340,000. gsp-mutant cells, cAMP HTRF, 30 min. Potency, µM (highest dose often 76.9 µM), for the others: at the highest dose activity change, negative = inhibition, actives largely listed as inhibitors; calls by dose curve; cell line not stated here;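 note: intracellular cAMP measured with PDE inhibitor Ro 20-1724 present during compound exposure; potency is the fitted concentration of half-maximal effect; % is set by controls: 0 for no effect and ±100 for the full control effect; nearly all actives have a fitted effect of over 65% in size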
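HTRF cAMP measurement after 30 min RT detection following 30 min, 37C compound treatment alongside […] (added as 300 uM solution) in G418-selected cells seeded at 2000/well and grown 16–24 h.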
gsp ag: agonists of gsp mutant (McCune-Albright syndrome); Potency, µM (top dose mostly 76.9 µM), without a hit: at the top dose activation (cAMP increase), most hits filed as activators; hit rate 0.13% among 340,000; AID 624287; gsp mutant cells, cAMP HTRF, 30 min; active = well fitted activation curve with a large enough effect; inconclusive = small, poorly fitted or top-dose-only effect, or another doubt; inactive = no such curve, though single readings can be large or run the other way; cell line not stated here;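 note: phosphodiesterase inhibitor Ro 20-1724 added with compounds to block cAMP breakdown; potency is the fitted concentration of half-maximal effect; nearly all actives have a fitted effect of over 60% in size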
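Cells in DMEM/10% FBS with G418 were pretreated with compounds in DMSO plus […] (300 uM stock) for 30 min at 37C. cAMP was measured by HTRF (cAMP-d2 plus anti-cAMP antibody-K) after 30 min at room temperature.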
ClpP mod: qHTS Assay for Activators of ClpP. purified B. subtilis ClpP, FRET peptide cleavage, 20 min. Potency, µM (doses to about 57.5 µM), without a hit: at the highest dose activity change, negative = active. AID 651965, 2013. hit rate 1.9% among 340,000; active = well fitted falling curve with a large enough effect; inconclusive = small, poorly fitted or top-dose-only effect; inactive = no such curve, though single readings can be large or run the other way; note: potency is the fitted concentration of half-maximal effect; the source files actives as falling curves though it sought activators and does not explain the sign; nearly all actives have a fitted effect of over 65% in size
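ClpP 10 microg/mL final, pH 8 Tris/KCl buffer with BSA, glycerol, Tween-20; compound pinned in; FRET-FV substrate; RT 20 min; Ex320/Em430; ΔFRET vs ADEP 5.8 microM, DMSO, no enzyme.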
* hit, by the source's call; i = inactive; ? = inconclusive; / = not tested or not shown; [ ] = dose if it differs, or a comment.

SMILES | pAkt inh | RXFP1 agonist | RXFP1 antagonist | gsp antagonist | gsp ag | ClpP mod
Cc1ccc(NC(=O)CS(=O)CC(=O)NCC2OCCc3ccccc32)c(C)c1 (stereo not given) | i | 0.0% | 0.3 | 8.0% | 43.4% | -2.7%
CCOc1ncc(F)c(=O)[nH]1 | / | / | 5.6 | / | / | /
CC/C(=C\c1ccccc1)c1cccc2oc3ccccc3c12 | / | / | / | / | / | 3.9%
COC(=O)c1nn(-c2ccc3c(c2)CCN3C(C)=O)cc1O | i | 10.0% | 1.8 | 5.0% | ? | 7.08µM*
COC1=CC(=O)OC(c2ccccc2)C1 (stereo not given) | i | / | / | / | / | -1.5%
CC1=C(C(=O)OCC(C)C)C(c2cc3c(cc2Br)OCO3)NC(=O)N1C (stereo not given) | i | -0.4% | -8.7 | -8.7% | -24.1% | 0.6%
CN(C)c1ccc(N/C=C/C(=O)c2ccco2)cc1 | i | 0.6% | -64.3* | -28.7% | 2.6% | 1.4%
Cc1ccc(NC(=O)c2ccc(-n3cccn3)c([N+](=O)[O-])c2)cc1 | i | 0.9% | -8.4 | ? | ? | -1.1%
COc1ccc(-n2c(=S)[nH]c3cc(C(=O)Nc4ccccc4OC)ccc3c2=O)cc1 | / | 3.2% | / | / | / | /
CCN(c1cc(C)cc(C)c1)S(=O)(=O)c1nnc(NC(=O)C2CCCCC2)s1 | / | 13.3% | 0.5 | / | / | 1.1%
COC(=O)c1cccc(NC(=O)c2ccc3c(c2)C(=O)N(C(C)(C)C)C3=O)c1 | i | 1.8% | ? | -3.9% | 18.3% | /
c1cc2[nH]snc2c2nc(C3CC3)nc12 | i | 5.4% | -15.5 | 5.0% | 25.1µM* | -27.1%
CCOc1ccccc1CNC(=O)c1cc(-c2ccc(Cl)s2)nc2ccccc12 | / | 16.7% | -9.4 | / | / | 28.2µM*
CSc1ccccc1C(=O)N1CCc2ccc(NC(=O)c3ccccn3)cc2C1 | i | / | -14.9 | / | -11.1% | 0.8%
Cc1cccc(N2C(=O)N(c3ccccc3C)C3CS(=O)(=O)CC32)c1 (stereo not given) | i | -0.3% | -3.2 | -10.6% | -3.9% | 28.2µM*
CCOc1ccccc1NC(=O)Cn1c(=O)oc2cc(S(=O)(=O)NCc3ccccc3)ccc21 | / | -0.7% | -18.1 | / | / | -2.9%
CCC(=O)Nc1c(S(=O)(=O)c2ccccc2)c2nc3ccccc3nc2n1C(C)c1ccccc1 (stereo not given) | i | -0.2% | 4.7 | -29.8% | -0.9% | 31.6µM*
Cc1cccc(C)c1NC(=O)CN1C(=O)S/C(=C\c2cccn2-c2cccc(C(=O)O)c2)C1=O | i | 2.1% | -10.0 | ? | 3.3% | 28.2µM*
CCCOC(=O)NC(CC)COC(=O)Nc1cccc(C)c1C (stereo not given) | -115.9%* | 0.5% | -13.8 | -2.8% | -6.9% | -0.3%
CNC(=O)c1ccc(CN(C)C(=O)c2cccc(S(=O)(=O)N3CCc4ccccc4C3)c2)cc1 | i | / | 1.1 | / | -102.8% | -0.6%
O=C(c1ccccc1)N(CCO)Cc1cc2cc3c(cc2[nH]c1=O)OCCO3 | i | 8.4% | -3.2 | -1.0% | -0.5%[15.4 µM] | /
CCOC(=O)c1ccc(NC(=O)C2CCCN(c3ncnc4onc(-c5ccc(F)cc5)c34)C2)cc1 (stereo not given) | / | 1.8% | -20.6 | / | / | ?
CCCCOC(=O)CSC1=C(C#N)C(c2ccccc2OCC)C(C#N)C(=O)N1 (stereo not given) | / | 2.3% | 40.8 | 31.6µM* | 28.5% | -23.2%
O=C(Cn1nc(-c2ccccc2Cl)ccc1=O)Nc1ccccc1-c1ccccc1 | i | 0.4% | -23.1 | ? | -6.8%[15.4 µM] | 14.1µM*
CC(=O)c1cccc(NC(=O)c2nc3ccccc3n(C)c2=O)c1 | / | 15.8µM* | 22.3 | / | / | -1.2%
COC(=O)c1sc(NC(=O)c2c(OC)cccc2OC)c(C#N)c1C | i | ? | 0.1 | 46.2% | 28.2µM* | -3.7%
Clc1ccc(NCc2nc3ccccc3n2CCOc2ccccc2)cc1 | / | -0.8% | -60.9* | / | / | 3.8%
COc1ccc(C2Nc3ccccc3C(=O)N2Cc2ccco2)cc1COc1ccccc1F (stereo not given) | i | -0.5% | -24.8 | 6.3% | -6.4% | 14.1µM*
CCOC(=O)CNC(=O)CSc1nc(-c2ccc(C)cc2)ns1 | i | 0.8% | -11.6 | 11.2µM* | -29.4%[15.4 µM] | /
